Measured values published in PubChem BioAssay (EPA / NIEHS).
Where “and” joins values, the source holds several entries; their conditions need not be identical. Equal entries are not always repeated. Results filed as inconclusive are left out. Where a structure was tested more than once in an assay, its records may differ in their call. Calls of active or inactive are those of the source. Rule for the calls, unless noted: active = hit-call score of the fitted dose curve at least 0.9, where 1 is the maximum; inactive = score below 0.9.

How the values were obtained:
[1] = target: Glucocorticoid receptor (Homo sapiens) (UniProt P04150); experiment: ATG_GR_TRANS: Attagene TRANS-FACTORIAL HepG2 Assay for human Glucocorticoid Receptor (GR) (AID 2282978; active = hit-call score of the fitted dose curve at least 0.9, where 1 is the maximum;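 note: activators score as hits since higher reporter transcript over DMSO is fitted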); settings: HepG2 Attagene TRANS GR reporter, mRNA transcription
Procedure, shortened: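 Fluorescent capillary-electrophoresis quantitation of reporter mRNA is the readout, taken 24 h after dosing human HepG2 cells carrying transiently transfected GAL4-UAS reporter units activated by chimeric NR-GAL4 fusions; activity scored as induction over DMSO.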

[2] = target: Bile acid receptor (Homo sapiens) (UniProt Q96RI1); experiment: ATG_FXR_TRANS: Attagene TRANS-FACTORIAL HepG2 Assay for Farnesoid X Receptor (FXR) (AID 2282979; active = hit-call score of the fitted dose curve at least 0.9, where 1 is the maximum;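 note: hits raise reporter mRNA above DMSO so AC50 marks FXR activation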); settings: HepG2 Attagene TRANS FXR-GAL4 reporter transcription
Procedure, shortened: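 After 24 h chemical treatment of transfected HepG2 cells, GAL4-UAS reporter transcripts driven by an exogenous FXR-GAL4 fusion were measured by RT-PCR and capillary electrophoresis. Increases over DMSO were fitted.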

[3] = target: Oxysterols receptor LXR-alpha (Homo sapiens) (UniProt Q13133); experiment: ATG_LXRa_TRANS: Attagene TRANS-FACTORIAL HepG2 Assay for human Liver X Receptor alpha (LXRa) (AID 2282980; active = hit-call score of the fitted dose curve at least 0.9, where 1 is the maximum); settings: HepG2 Attagene TRANS reporter, LXRa transactivation
Procedure, shortened: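 In this multiplexed TRANS system, compounds act on HepG2 cells carrying GAL4-UAS reporter units and a receptor-GAL4 fusion for 24 h. Induced reporter RNA is amplified, fluorescently labelled and sized by capillary electrophoresis, with DMSO as baseline.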

[4] = target: Hepatocyte nuclear factor 4-alpha (Homo sapiens) (UniProt P41235); experiment: ATG_HNF4a_TRANS: Attagene TRANS-FACTORIAL HepG2 Assay for human Hepatocyte Nuclear Factor 4 alpha (HNF4a) (AID 2282982; active = hit-call score of the fitted dose curve at least 0.9, where 1 is the maximum); settings: HepG2 HNF4a transactivation reporter, mRNA readout
Procedure, shortened: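 HepG2 cells transiently transfected with multiplexed GAL4-UAS reporter units responsive to chimeric NR-GAL4 proteins; compound exposure 24 h. Reporter mRNA quantified by RT-PCR, 6-FAM labelling, HpaI digestion and capillary electrophoresis; gain of signal versus DMSO baseline.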

[5] = ATG_M_06_TRANS: Attagene TRANS-FACTORIAL HepG2 Assay for M06 Transcription Factor (Internal Marker) (AID 2282983; active = hit-call score of the fitted dose curve at least 0.9, where 1 is the maximum); settings: HepG2 Attagene TRANS M06 internal marker reporter
Procedure, shortened: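 Internal-marker background readout from a multiplexed TRANS reporter system in HepG2; 24 h dosing; mRNA induction quantified by RT-PCR plus capillary electrophoresis fluorescence; DMSO as negative control and baseline.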

[6] = ATG_M_32_TRANS: Attagene TRANS-FACTORIAL HepG2 Assay for M32 Transcription Factor (Internal Marker) (AID 2282984; active = hit-call score of the fitted dose curve at least 0.9, where 1 is the maximum); settings: HepG2 Attagene TRANS M32 internal marker reporter
Procedure, shortened: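 HepG2 cells transiently transfected with multiple GAL4-UAS reporter transcription units, dosed for 24 hours; reporter mRNA quantified by RT-PCR, 6-FAM primer extension, HpaI digestion and capillary electrophoresis. Gain-of-signal fitted versus DMSO baseline; internal background-control marker.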

[7] = target: Nuclear receptor subfamily 4 group A member 2 (Homo sapiens) (UniProt P43354); experiment: ATG_NURR1_TRANS: Attagene TRANS-FACTORIAL HepG2 Assay for human Nuclear Receptor Related Protein 1 (NURR1) (AID 2282985; active = hit-call score of the fitted dose curve at least 0.9, where 1 is the maximum); settings: HepG2 Attagene TRANS reporter, mRNA readout
Procedure, shortened: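 HepG2 cells transiently transfected with GAL4-UAS reporter units and chimeric NR-Gal4 constructs; chemical exposure 24 h. Reporter mRNA quantified by RT-PCR, fluorescent labelling and capillary electrophoresis; gain of signal fitted relative to DMSO baseline.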

[8] = target: Transcriptional activator Myb (Homo sapiens) (UniProt P10242); experiment: ATG_Myb_CIS: Attagene CIS-FACTORIAL HepG2 Assay for human Myeloblastosis (Myb) Proto-Oncogene Transcription Factor (AID 2282986); settings: HepG2 Attagene CIS-FACTORIAL Myb reporter transcription; actives raise or lower the signal
Procedure, shortened: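 Reporter transcript levels, quantified by fluorescent RT-PCR and capillary electrophoresis, serve as the read-out. Transfected HepG2 cells carrying cis-promoter reporter units are dosed for 24 hours, and curves are fitted bidirectionally against DMSO controls.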

[9] = target: Nuclear respiratory factor 1 (Homo sapiens) (UniProt Q16656); experiment: ATG_NRF1_CIS: Attagene CIS-FACTORIAL HepG2 Assay for human Nuclear Respiratory Factor 1 (NRF1) Orphan Gene (AID 2282987); settings: HepG2 NRF1 cis-element reporter, Attagene multiplex; actives raise or lower the signal
Procedure, shortened: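 Multiplexed cis-reporter assay, HepG2 cells, 24 h treatment. Total RNA → oligo(dT) RT → PCR with reporter-specific primers → 6-FAM primer extension → HpaI cut → CE. Bidirectional fit vs DMSO.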

[10] = ATG_NFI_CIS: Attagene CIS-FACTORIAL HepG2 Assay for human Nuclear Factor I (NFI) (AID 2282989); settings: HepG2 cis-regulatory reporter, NFI response element transcription; actives raise or lower the signal
Procedure, shortened: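 Reporter transcription driven by endogenous transcription factors in HepG2 cells; 24 h treatment. Quantitation by labelled RT-PCR fragments on capillary electrophoresis, gain- or loss-of-signal relative to DMSO.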

[11] = ATG_NRF2_ARE_CIS: Attagene CIS-FACTORIAL HepG2 Assay for human Nuclear Factor Erythroid 2 Related Factor 2 (NFR2) response to Antioxidant Response Elements (ARE) (AID 2282992); settings: HepG2 Attagene ARE/NRF2 reporter, transcription factor activity; actives raise or lower the signal;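 for AC50: reporter mRNA level measured by RT-PCR and capillary electrophoresis fluorescence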
Procedure, shortened: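 Multiplexed reporter mRNA profiling in HepG2 after a 24 h chemical exposure. Curves fitted in both directions relative to DMSO negative control.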

[12] = ATG_Oct_MLP_CIS: Attagene CIS-FACTORIAL HepG2 Assay for human Octamer-Binding Transcription Factor (Oct) (AID 2282993); settings: HepG2 Attagene cis-factorial Oct reporter, mRNA; actives raise or lower the signal
Procedure, shortened: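 Transfected HepG2 cells, 24 h treatment. Reporter mRNA quantified by RT-PCR–capillary electrophoresis; bidirectional fitting against DMSO.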

[13] = target: Cellular tumor antigen p53 (Homo sapiens) (UniProt P04637); experiment: ATG_p53_CIS: Attagene CIS-FACTORIAL HepG2 Assay for human p53 Transcription Factor (AID 2282994); settings: HepG2 p53 cis-element reporter, Attagene mRNA; actives raise or lower the signal
Procedure, shortened: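 Multiplexed reporter mRNA assay in human HepG2 liver cells; cis-regulated units report endogenous factor activity. Values come from bidirectional curve fitting against DMSO negative control after 24 h treatment.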

[14] = BSK_3C_TissueFactor: BioMAP Diversity Plus: 3C Assay for Tissue Factor Biomarker Activity (AID 2282997); settings: BioMAP 3C HUVEC, tissue factor biomarker readout; actives raise or lower the signal
Procedure, shortened: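 Endothelial monolayers (human umbilical vein, primary) are dosed, incubated 24 h, and assayed for Tissue Factor by ELISA; DMSO serves as negative control for bidirectional fitting.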

[15] = BSK_3C_uPAR: BioMAP Diversity Plus: 3C Assay for Urokinase-type plasminogen activator receptor (uPAR) Biomarker Activity (AID 2282998); settings: BioMAP 3C HUVEC, uPAR biomarker ELISA; actives raise or lower the signal
Procedure, shortened: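 Readout: ELISA for surface uPAR. System: human umbilical vein endothelial primary cells, 24 h after chemical exposure. Analysis: bidirectional fit, DMSO baseline.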

[16] = BSK_3C_VCAM1: BioMAP Diversity Plus: 3C Assay for Vascular cell adhesion molecule 1 (VCAM1) Biomarker Activity (AID 2282999); settings: BioMAP 3C HUVEC, VCAM1 ELISA, cytokine-stimulated; actives raise or lower the signal
Procedure, shortened: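 Human umbilical vein endothelial cells were dosed with compound for 24 h, after which cell-surface VCAM-1 was quantified by ELISA. Bidirectional curve fitting used DMSO as negative control and activity baseline.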

[17] = BSK_4H_Eotaxin3: BioMAP Diversity Plus: 4H Assay for Eotaxin 3 Biomarker Activity (AID 2283000); settings: primary human endothelial cells (HUVEC); actives raise or lower the signal
Procedure, shortened: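 ELISA quantitation of CCL26 (Eotaxin-3) protein from chemically dosed human vascular endothelial cells at 24 h; increases and decreases both scored relative to DMSO-treated baseline.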

[18] = target: Myc proto-oncogene protein (Homo sapiens) (UniProt P01106); experiment: ATG_Myc_CIS: Attagene CIS-FACTORIAL HepG2 Assay for human Myelocytomatosis (Myc) Proto-Oncogene Transcription Factor (AID 2282990); settings: HepG2, Attagene cis-reporter transcription factor activity; actives raise or lower the signal
Procedure, shortened: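 DMSO-normalised, bidirectionally fitted reporter mRNA signal. HepG2 cells transfected with cis reporter constructs, treated 24 h; transcripts detected by RT-PCR, 6-FAM primer extension and CE.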

[19] = ATG_NF_kB_CIS: Attagene CIS-FACTORIAL HepG2 Assay for human Nuclear Factor Kappa B (NF-kB) (AID 2282991); settings: HepG2 Attagene cis-factorial NF-kB reporter mRNA; actives raise or lower the signal
Procedure, shortened: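 Transient MRTU transfection of human HepG2 liver cells → 24 h chemical exposure → total RNA, oligo(dT) RT → PCR, 6-FAM primer extension, HpaI digest 2 h 37 C → CE fragment analysis. Bidirectional fitting, DMSO negative control.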

Measured: AC50

Chain of Cellular tumor antigen p53 (Homo sapiens) (P04637 whole entry, looked up): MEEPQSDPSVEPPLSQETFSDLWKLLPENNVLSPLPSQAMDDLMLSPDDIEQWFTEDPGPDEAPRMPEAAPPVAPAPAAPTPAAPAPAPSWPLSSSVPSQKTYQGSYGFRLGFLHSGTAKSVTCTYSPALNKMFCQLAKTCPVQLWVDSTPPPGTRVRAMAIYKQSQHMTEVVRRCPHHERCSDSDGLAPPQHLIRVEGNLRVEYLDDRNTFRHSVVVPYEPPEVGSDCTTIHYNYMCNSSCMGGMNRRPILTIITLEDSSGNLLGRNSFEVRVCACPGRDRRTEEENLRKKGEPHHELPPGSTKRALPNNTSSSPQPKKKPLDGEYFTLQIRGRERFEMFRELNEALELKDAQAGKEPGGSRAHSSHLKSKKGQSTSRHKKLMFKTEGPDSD
Chain of Nuclear receptor subfamily 4 group A member 2 (Homo sapiens) (P43354 whole entry, looked up, the tested form may be a part): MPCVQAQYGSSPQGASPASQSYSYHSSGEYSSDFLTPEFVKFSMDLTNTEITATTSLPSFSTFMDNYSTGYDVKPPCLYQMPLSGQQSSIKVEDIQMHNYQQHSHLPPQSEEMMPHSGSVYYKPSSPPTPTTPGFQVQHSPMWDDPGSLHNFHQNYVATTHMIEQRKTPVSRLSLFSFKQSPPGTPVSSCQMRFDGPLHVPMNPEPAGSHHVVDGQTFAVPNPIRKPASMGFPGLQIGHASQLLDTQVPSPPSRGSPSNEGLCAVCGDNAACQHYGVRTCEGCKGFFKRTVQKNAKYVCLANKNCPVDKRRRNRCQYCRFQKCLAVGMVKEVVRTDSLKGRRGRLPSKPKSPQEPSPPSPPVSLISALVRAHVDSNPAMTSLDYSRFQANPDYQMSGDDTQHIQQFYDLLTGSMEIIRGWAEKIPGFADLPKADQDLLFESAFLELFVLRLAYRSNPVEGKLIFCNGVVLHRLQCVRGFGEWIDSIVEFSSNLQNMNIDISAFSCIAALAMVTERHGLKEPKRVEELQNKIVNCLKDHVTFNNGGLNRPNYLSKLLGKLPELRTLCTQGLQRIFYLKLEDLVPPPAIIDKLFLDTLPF
Chain of Glucocorticoid receptor (Homo sapiens) (P04150 whole entry, looked up, the tested form may be a part): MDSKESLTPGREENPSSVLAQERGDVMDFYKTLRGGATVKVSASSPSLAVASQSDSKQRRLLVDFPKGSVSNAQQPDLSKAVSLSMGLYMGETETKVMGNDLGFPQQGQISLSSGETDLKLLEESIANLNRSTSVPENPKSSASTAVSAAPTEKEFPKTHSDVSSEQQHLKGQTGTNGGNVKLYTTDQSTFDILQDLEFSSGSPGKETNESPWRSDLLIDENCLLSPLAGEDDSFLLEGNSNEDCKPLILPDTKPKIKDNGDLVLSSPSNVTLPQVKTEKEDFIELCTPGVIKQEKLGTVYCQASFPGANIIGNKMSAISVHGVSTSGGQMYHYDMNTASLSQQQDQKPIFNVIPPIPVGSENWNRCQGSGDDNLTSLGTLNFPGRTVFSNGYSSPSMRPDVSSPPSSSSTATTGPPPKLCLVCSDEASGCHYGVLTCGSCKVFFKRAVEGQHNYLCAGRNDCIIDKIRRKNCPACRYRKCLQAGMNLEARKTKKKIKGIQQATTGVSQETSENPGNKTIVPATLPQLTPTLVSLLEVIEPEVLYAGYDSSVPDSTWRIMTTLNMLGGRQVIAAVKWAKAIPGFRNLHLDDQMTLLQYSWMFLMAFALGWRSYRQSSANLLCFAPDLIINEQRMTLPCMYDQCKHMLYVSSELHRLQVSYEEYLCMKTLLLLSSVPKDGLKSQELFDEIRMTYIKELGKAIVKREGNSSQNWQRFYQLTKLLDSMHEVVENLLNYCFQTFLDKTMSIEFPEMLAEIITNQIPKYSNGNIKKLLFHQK
Chain of Transcriptional activator Myb (Homo sapiens) (P10242 whole entry, looked up): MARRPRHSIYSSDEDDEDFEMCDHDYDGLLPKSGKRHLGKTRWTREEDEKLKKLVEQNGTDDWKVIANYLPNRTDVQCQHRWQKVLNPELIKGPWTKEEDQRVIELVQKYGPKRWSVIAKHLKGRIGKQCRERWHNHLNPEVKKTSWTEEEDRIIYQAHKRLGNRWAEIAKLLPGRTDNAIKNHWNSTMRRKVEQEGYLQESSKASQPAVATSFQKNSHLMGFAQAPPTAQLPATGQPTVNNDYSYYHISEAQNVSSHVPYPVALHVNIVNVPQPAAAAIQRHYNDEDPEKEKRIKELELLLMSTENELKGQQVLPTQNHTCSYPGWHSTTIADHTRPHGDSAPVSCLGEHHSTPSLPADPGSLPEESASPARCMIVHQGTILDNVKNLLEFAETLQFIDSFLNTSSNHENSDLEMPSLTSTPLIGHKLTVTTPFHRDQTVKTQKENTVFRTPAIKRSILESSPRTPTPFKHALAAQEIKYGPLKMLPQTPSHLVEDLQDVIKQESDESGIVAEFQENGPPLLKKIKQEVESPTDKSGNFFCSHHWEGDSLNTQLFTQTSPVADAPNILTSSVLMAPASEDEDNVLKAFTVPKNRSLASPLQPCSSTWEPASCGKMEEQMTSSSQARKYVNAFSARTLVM
Chain of Myc proto-oncogene protein (Homo sapiens) (P01106 whole entry, looked up): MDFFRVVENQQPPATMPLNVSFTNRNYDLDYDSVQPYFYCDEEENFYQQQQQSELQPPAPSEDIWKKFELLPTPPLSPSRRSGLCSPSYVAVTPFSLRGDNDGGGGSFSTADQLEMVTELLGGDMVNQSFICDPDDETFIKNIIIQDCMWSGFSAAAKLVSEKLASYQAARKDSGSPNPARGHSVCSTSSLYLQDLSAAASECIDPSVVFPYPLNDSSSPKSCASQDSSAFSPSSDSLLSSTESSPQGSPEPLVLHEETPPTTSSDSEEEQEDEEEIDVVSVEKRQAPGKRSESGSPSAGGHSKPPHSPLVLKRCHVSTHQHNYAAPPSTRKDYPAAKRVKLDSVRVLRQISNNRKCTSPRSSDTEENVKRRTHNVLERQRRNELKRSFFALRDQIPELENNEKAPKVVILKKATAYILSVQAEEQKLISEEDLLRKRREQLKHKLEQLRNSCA
Chain of Hepatocyte nuclear factor 4-alpha (Homo sapiens) (P41235 whole entry, looked up, the tested form may be a part): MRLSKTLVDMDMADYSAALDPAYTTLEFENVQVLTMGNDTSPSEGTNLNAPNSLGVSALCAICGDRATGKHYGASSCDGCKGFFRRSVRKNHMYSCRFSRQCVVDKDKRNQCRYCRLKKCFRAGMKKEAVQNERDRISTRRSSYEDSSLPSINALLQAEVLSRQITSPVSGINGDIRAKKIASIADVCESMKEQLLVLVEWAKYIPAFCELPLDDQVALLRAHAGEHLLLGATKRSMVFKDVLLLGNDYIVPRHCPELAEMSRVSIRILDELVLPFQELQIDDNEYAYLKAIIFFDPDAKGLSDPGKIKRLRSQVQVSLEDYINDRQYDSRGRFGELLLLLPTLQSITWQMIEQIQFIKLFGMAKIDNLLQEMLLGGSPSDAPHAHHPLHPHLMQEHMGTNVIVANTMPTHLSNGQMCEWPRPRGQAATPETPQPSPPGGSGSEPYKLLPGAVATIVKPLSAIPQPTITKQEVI
Chain of Bile acid receptor (Homo sapiens) (Q96RI1 whole entry, looked up, the tested form may be a part): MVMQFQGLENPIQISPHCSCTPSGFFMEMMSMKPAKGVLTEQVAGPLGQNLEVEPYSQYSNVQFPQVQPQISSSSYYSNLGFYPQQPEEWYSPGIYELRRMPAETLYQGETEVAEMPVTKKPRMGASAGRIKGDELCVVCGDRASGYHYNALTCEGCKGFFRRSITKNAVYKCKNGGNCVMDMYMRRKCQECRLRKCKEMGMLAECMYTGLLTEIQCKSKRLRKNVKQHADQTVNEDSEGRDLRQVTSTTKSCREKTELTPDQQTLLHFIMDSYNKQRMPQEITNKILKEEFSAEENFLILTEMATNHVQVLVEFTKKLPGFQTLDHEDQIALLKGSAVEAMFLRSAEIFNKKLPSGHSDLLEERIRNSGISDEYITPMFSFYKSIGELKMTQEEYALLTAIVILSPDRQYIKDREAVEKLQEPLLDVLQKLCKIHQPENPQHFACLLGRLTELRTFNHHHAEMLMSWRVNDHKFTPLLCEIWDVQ
Chain of Oxysterols receptor LXR-alpha (Homo sapiens) (Q13133 whole entry, looked up, the tested form may be a part): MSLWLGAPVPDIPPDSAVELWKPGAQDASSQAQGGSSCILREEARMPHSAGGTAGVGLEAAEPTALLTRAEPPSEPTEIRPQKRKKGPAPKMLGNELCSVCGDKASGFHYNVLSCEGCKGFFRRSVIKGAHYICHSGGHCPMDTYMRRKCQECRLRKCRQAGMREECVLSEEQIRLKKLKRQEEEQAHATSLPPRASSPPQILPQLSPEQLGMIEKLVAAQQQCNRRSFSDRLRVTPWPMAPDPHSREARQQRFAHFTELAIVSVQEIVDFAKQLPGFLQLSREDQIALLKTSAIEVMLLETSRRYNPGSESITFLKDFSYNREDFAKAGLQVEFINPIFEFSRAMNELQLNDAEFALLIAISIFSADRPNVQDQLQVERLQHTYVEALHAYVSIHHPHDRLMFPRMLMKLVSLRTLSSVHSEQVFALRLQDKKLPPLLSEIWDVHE
Chain of Nuclear respiratory factor 1 (Homo sapiens) (Q16656 whole entry, looked up): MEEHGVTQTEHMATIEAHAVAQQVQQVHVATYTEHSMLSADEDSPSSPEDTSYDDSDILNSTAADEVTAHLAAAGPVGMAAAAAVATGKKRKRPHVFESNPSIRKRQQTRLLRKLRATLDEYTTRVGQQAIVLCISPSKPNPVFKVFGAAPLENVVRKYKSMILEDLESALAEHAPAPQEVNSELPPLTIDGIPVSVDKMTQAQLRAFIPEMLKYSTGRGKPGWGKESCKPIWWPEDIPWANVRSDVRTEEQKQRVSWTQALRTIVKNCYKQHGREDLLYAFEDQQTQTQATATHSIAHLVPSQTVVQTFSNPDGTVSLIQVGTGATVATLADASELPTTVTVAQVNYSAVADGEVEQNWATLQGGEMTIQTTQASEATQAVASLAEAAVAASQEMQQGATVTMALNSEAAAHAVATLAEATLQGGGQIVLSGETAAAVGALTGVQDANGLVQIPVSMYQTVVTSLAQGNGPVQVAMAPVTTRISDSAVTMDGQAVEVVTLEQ

CC/C(=C(/CC)c1ccc(O)cc1)c1ccc(O)cc1
inactive: [1] | [2] | [3] | [4] | [5] | [6] | [7] | [8] | [9] | [10] | [11] | [12] | [13]
active: [10] 13.9 µM | [11] 12.7 µM [middle of 4 runs] | [12] 16.7 µM and 11.1 µM and 16.6 µM | [13] 11.1 µM | [14] 27.1 µM | [15] 16.6 µM | [16] 32.5 µM | [17] 27.6 µM

CCCCCCCC[Si](OCC)(OCC)OCC
active: [9] 147 µM | [10] 155 µM | [13] 78.4 µM | [16] 18.9 µM | [17] 30.9 µM
inactive: [1] | [3] | [6] | [7] | [8] | [9] | [10] | [18] | [19] | [12] | [13] | [15]

CCCCCCCCCC(=O)O
active: [7] 104 µM | [19] 104 µM
inactive: [1] | [4] | [6] | [7] | [8] | [9] | [10] | [19] | [11] | [12] | [13] | [14] | [15] | [16] | [17]

NCc1cccc(C2CCN(C(=O)c3ccc(C#Cc4ccccc4F)o3)CC2)c1
inactive: [4] | [6] | [7] | [8] | [10] | [13]
active: [3] 8.2 µM | [19] 18.3 µM | [11] 1.76 µM | [12] 15.5 µM | [15] 7.38 µM | [16] 15.8 µM | [17] 15.8 µM

CN(C[C@@H](CC[N+]12CCC(C3CCCCC3)(CC1)CC2)c1ccc(Cl)c(Cl)c1)C(=O)c1cc(C(F)(F)F)cc(C(F)(F)F)c1
inactive: [1] | [8] | [10] | [19] | [11] | [12] | [13]
active: [6] 18.4 µM | [15] 14.3 µM | [16] 31.9 µM | [17] 30.4 µM

CN(C)c1ccc(C(=C2C=CC(=[N+](C)C)C=C2)c2ccc(N(C)C)cc2)cc1
inactive: [6] | [8] | [10] | [12]
active: [11] 2.43 µM | [13] 1.08 µM | [14] 5.5 µM | [15] 0.778 µM | [16] 5.56 µM | [17] 1.17 µM

O=C(O)c1ccccc1C(=O)OCc1ccccc1
not listed: [1] | [3] | [4] | [5] | [6] | [14]
inactive: all other assays above
